Source: PubChem
HepG2 viability – qHTS for Inhibitors of TGF-b: Cytotox Counterscreen; 410,000 compounds, 0.76% hits; HepG2 CAGA-GFP viability, ATP luminescence, 18 h; Potency, µM (titrated, usually from 46.1 µM), without a hit: at the highest dose activity change, negative = cytotoxicity, actives largely listed as cytotoxic; note: potency is the fitted concentration of half-maximal effect
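HepG2 CAGA-GFP cells (1000/well, DMEM with 1% FBS) received compound, then TGF-beta at 500 pg/mL final, and were incubated 18 hours at 37 degrees C. Viability was read by CellTiter-Glo luminescence. Media-only wells were set as complete cell-killing and DMSO as no toxicity.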
ATXN viability – Viability Counterscreen for Primary qHTS for Inhibitors of ATXN expression; S2 cells (HEK-293 line with an ATXN2-luciferase reporter) viability, CellTiter-Fluor protease fluorescence, 24 h; Potency, µM (series often up to 56.7 µM), actives largely listed as cytotoxic; 400,000 compounds, 0.49% hits; note: potency is the fitted concentration of half-maximal effect; nearly all actives have a fitted effect of over 40% in size
LDHA block – qHTS assay for inhibitors of human lactate dehydrogenase. activity change, % (values are at about 110 or 230 µM). L-lactate dehydrogenase A chain (Homo sapiens), P00338. 480,000 compounds, 0.15% hits. purified LDHA, NADH/diaphorase-resazurin fluorescence; hits give low values; in the data active = activity change below about -30%; inconclusive = mostly about -25% to -30%;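 note: plate controls were DMSO wells for no effect and wells without enzyme for full effect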
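Human LDH5 at 2 nM final in Tris HCl pH 7.4 with 0.06 mM NADH and 0.2 mM pyruvate, reacted 5 minutes at room temperature. Remaining NADH coupled via diaphorase/resazurin; resorufin fluorescence read at 0 and 20 minutes, normalized to enzyme-free and DMSO wells.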
mIDH1 inhibitor – qHTS for Inhibitors of mutant isocitrate dehydrogenase 1 (IDH1): qHTS | Isocitrate dehydrogenase [NADP] cytoplasmic (Homo sapiens), O75874 | AID 602179, 2012 | Potency, µM (doses to about 76.6 µM), for inactives: at the highest dose activity change, negative = inhibition, most hits filed as inhibitors | IDH1-R132H enzyme, NADPH consumption, diaphorase/resazurin fluorescence | 390,000 compounds, 0.093% hits; note: potency is the fitted concentration of half-maximal effect; % is set by controls: 0 for no effect and ±100 for the full control effect; nearly all actives have a fitted effect of over 65% in size
Target sequence (O75874 whole entry R132H, stated change not applied): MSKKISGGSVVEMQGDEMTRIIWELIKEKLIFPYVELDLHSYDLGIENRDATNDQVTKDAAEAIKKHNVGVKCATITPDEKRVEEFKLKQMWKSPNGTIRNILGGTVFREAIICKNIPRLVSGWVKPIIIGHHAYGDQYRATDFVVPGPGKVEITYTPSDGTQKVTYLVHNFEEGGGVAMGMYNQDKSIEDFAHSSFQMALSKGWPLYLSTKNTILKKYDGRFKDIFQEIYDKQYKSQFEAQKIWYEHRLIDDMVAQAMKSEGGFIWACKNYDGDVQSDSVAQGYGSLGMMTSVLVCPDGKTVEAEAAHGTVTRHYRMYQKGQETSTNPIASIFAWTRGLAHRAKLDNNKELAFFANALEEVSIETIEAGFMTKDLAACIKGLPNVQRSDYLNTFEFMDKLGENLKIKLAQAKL
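IDH1-R132H (0.5 ug/mL) preincubated 30 min with compound, then NADPH (0.016 mM) and alpha-KG (2 mM) added; 80 min at RT, pH 7.5. Remaining NADPH coupled via diaphorase/resazurin to fluorescence (540/590 nm); concentration-response curves normalized to no-enzyme control.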
ATXN2 expr inh – Primary qHTS for Inhibitors of ATXN expression | HEK-293 ATXN2-luciferase reporter, luminescence, 24 h | Potency, µM (highest dose often 57 µM), inactives show top-dose activity change, negative = inhibition, most hits filed as inhibitors | 360,000 compounds, 0.72% hits | AID 1745845, 2022; note: potency is the fitted concentration of half-maximal effect; % is set by controls: 0 for no effect and ±100 for the full control effect; nearly all actives have a fitted effect of over 55% in size
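qHTS (up to 57 uM final) was run with 24 h compound exposure of reporter cells at 37 °C. Each well was multiplexed: SteadyGlo luminescence measured ATXN2-luciferase expression after a fluorogenic Gly-Phe-AFC viability readout (25 uM final).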
TGFb SMAD3 inh – qHTS for Inhibitors of TGF-b; HepG2 CAGA-GFP TGF-b/SMAD3 reporter, GFP fluorescence, 18 h; TGF-beta stimulated, 500 pg/mL final; Potency, µM (series often up to 46.1 µM), for inactives: at the highest dose activity, negative = inhibition, hits mostly inhibitors; AID 588855, 2011; 410,000 compounds, 1.2% hits; note: potency is the fitted concentration of half-maximal effect; % is set by controls: 0 for no effect and ±100 for the full control effect; nearly all actives have a fitted effect of over 65% in size
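Cell-based qHTS in HEPG2 carrying a CAGA-GFP Smad reporter; compounds added before 500 pg/mL final TGF-beta, 18 h incubation at 37 degrees C, GFP fluorescence quantified per cell by imaging cytometry.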
* marks the source's active call; other numbers are inactive results; i = inactive; ? = inconclusive; · = no result shown; ! = a repeat was not active; [ ] = another dose, or the depositor's remark. This is a sample that favours compounds with a hit; in the whole collection about 2.2% have one here. Unless noted, calls come from the whole dose curve; as a rule, active = well fitted curve in the direction sought with a large enough effect; inconclusive = small, poorly fitted or top-dose-only effect, or another doubt; inactive = no such curve, though single readings can be large; an effect the other way counts as inactive or inconclusive.

SMILES	HepG2 viability	ATXN viability	LDHA block	mIDH1 inhibitor	ATXN2 expr inh	TGFb SMAD3 inh
COc1cccc(N2CCN(c3nc(-c4ccccc4C)cc(=O)[nH]3)CC2)c1	-18%	i	1	-6%	0.71µM*	?
CC(C)(C)C1CCC(C(=O)Nc2ccc(Cl)cc2)CC1 (configuration not stated)	·	·	10	·	·	·
COc1cccc(C2c3c(ncn(CCN4CCOCC4)c3=N)Oc3ccc4ccccc4c32)c1 (configuration not stated)	·	·	7	·	·	·
Cc1ccc(CSc2cn(CCNC(=O)c3cccs3)c3ccccc23)cc1	-24%	?	1	-15%	?	?
CCOc1ccc(NC(=O)C2CCN(S(=O)(=O)Cc3ccc(F)cc3)CC2)cc1	·	·	1	·	·	·
Cc1nnc(N=c2ssnc2Cl)o1	-40%	?	-1	1%[38.3 µM]	?	2.5µM*
COc1cccc(Nc2nc(C(N)Cc3ccc(C(F)(F)F)cc3)cs2)n1 (configuration not stated)	10µM*	·	-8	·	20µM*	?
OC1CCN(CC(O)C(F)(F)F)CC1 (configuration not stated)	-4%	i	-7	0%	-8%[11.3 µM]	-3%
O=C(O)CSc1cc(NS(=O)(=O)c2ccc(Cl)cc2)c2ccccc2c1O	6.3µM*	i	48	19%	?	?
CC(C)CNC(=O)COC(=O)c1c2c(nc3ccccc13)/C(=C\c1cccs1)CC2	-31%	·	-2	2%	21%	-13%
CCCCNc1c(-c2cccc(-c3cc(C(C)=O)cs3)c2)nc2cc(C)ccn12	-27%	11µM*	0	10%	22µM*	?
CCOCc1[nH]c(=S)[nH]c(=O)c1Cc1ccc(OCC(C)C)cc1	-31%	i	-3	-3%	-16%[11.3 µM]	?
CCN(CC)c1ccc2cc(NC(=O)CCC(=O)O)c(=O)oc2c1	-27%	·	9	9%	7.9µM*	12%
CCS(=O)(=O)c1ncc(Cl)c(C(=O)NCc2ccc(OC)cc2)n1	5.6µM*	·	-14	0%	·	3.2µM*
COC(=O)C1=NN(c2ccc(OC)cc2)C2C(=O)N(c3ccccc3OC)C(=O)C12 (configuration not stated)	26%	·	-2	0%	11%	-7%
CCOc1cc(/C=C2\SC(=Nc3ccc(CC)cc3)NC2=O)ccc1OCC(=O)O	-20%	i	-2	1%	8%	?
Cc1cccc(NC(=O)C2CCCN(S(=O)(=O)c3cccc4nsnc34)C2)c1 (configuration not stated)	-44%	i	0	7%	-16%	?
CCCCN(C)CCCNC(=O)C1CCN(c2nc3ccc(CC)cc3s2)CC1	14µM*	·	4	17%	?	?
Clc1ccccc1OCCCCN1CCCC1	-2%	i	-16	4%	2%	-26%
CO[C@H]1/C=C\O[C@@]2(C)Oc3c(C)c(O)c4c(O)c(c(C=NN5CCN(C6CCCC6)CC5)c(O)c4c3C2=O)NC(=O)C(C)=CC=C[C@H](C)[C@H](O)[C@@H](C)[C@@H](O)[C@@H](C)[C@H](OC(C)=O)[C@H]1C	-41%	·	15	·	5.4µM*	11µM*
Cc1ccc(S(=O)(=O)N2CCCC2C(=O)n2nc(C)c(Sc3ccccc3)c2C)cc1 (configuration not stated)	·	·	-35*	·	·	·
CN[C@@H]1CN(c2ccc3c(=O)c(C(=O)O)cn(-c4nccs4)c3n2)C[C@@H]1OC	·	·	·	·	11µM*	·
NS(=O)(=O)c1cc(C(=O)NC2CCSc3ccccc32)ccc1Cl (configuration not stated)	9%	i	-66*	-1%	2%	1%
CC(C)(C)NCC(=Cc1ccccc1)C(=O)c1ccccc1	-100%	11µM*	-2	3%	8.4µM*	8.9µM*
COc1ccc(C(CCNCc2ccc(N(C)C)cc2)c2ccccc2OC)cc1 (configuration not stated)	-48%	i	0	3%	?	?
SMILES	HepG2 viability	ATXN viability	LDHA block	mIDH1 inhibitor	ATXN2 expr inh	TGFb SMAD3 inh
CCC1CCCCN1CCCNC(=O)c1ccc2c(c1)N(Cc1ccccc1F)C(=O)c1ccccc1S2(=O)=O (configuration not stated)	-64%	i	-3	9%	?	11µM*
Cc1ccc(OCC(=O)NCCc2nc3ccccc3[nH]2)c(C)c1	-21%	i	7	2%	-2%	-1%
Cc1cccc(-c2cc(C(=O)O)c3ccccc3n2)c1	·	·	4	·	·	·
Cn1nc(-c2ccc(F)cc2)nc2c(=O)n(C)c(=O)nc1-2	0.89µM*	·	25	·	·	0.89µM*
CC1CCN(c2nc3ccc(C(=O)O)cc3s2)CC1	5%	i	-1	5%	2.2µM*	-4%
OC(CNCCc1ccc(Cl)cc1)COc1cc(Cl)ccc1Cl (configuration not stated)	-105%	?	-1	-9%	?	16µM*
CC1(C)CC2C1CCC1(O)CC2(C)CCC1N(O)c1ccc(C(=O)NCCO)cn1 (configuration not stated)	-39%	?	6	8%	28µM*	-25%
CCCCCCCNC(=O)C1(CC2CC(c3ccc(Cl)cc3)=NO2)CCN(C(=O)Cc2ccc(F)cc2)CC1 (configuration not stated)	-4%	i	0	-6%	0%	0%
O=C(CSc1nc2ccccc2c(=O)n1CCCN1CCOCC1)Nc1ccc(F)c(Cl)c1	-32%	?	0	-7%	?	-24%
CC(C)Cn1nc(C(=O)Nc2ccc(S(=O)(=O)N(C)C)cc2)c2ccccc2c1=O	·	·	15	·	·	·
COc1ccc(OC)c2cc3ccccc3cc12	-7%	·	24	-19%	18µM*	-6%
COc1ccc(CNc2oc(-c3ccc(COc4ccccc4C)o3)nc2C#N)cc1	14µM*	?	-11	-5%	-1%	-11%
CC(C)(C)c1ccc(-n2ncc3c2CCCC3NC(=O)CN2CCCC2=O)cc1 (configuration not stated)	13µM*	i	-7	6%	-12%	-42%
Cc1cc(O)c(-c2cc(O)c(C)cc2O)cc1O	22µM*	?	64	-1%	·	?
CCC(C)NC(=O)C1=CCN(S(=O)(=O)c2ccc(C)cc2)CC1 (configuration not stated)	-2%	i	-4	2%	4%	3%
